# Results taken from PubChem BioAssay AID588591 (National Center for Advancing Translational Sciences (NCATS), 2011).
# Out of some 390,000 compounds screened, about 4,700 (1.2%) were called active. Where a call stands in place of a potency, no number is given. Inconclusive results (about 4%) are left out. The call rests on the fitted dose curve; in most records, active means well fitted inhibition curve with a large enough effect; inconclusive means small, poorly fitted or top-dose-only effect, or another doubt; inactive means no such curve, though single readings can be large or run the other way. Only a selection was taken, and actives are over-represented in it overall.
# Target: DNA polymerase eta (Homo sapiens) (UniProt Q9Y253)
# Assay: qHTS for Inhibitors of Polymerase Eta
# Conditions: recombinant Pol eta, fluorescent DNA replication assay; series mostly up to 114 µM
# Method in brief: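 Pol eta (10 nM) was preincubated with compounds for 15 min at room temperature, after which fluorescent replication substrate (50 nM final) was added to start the reaction. Fluorescence was read kinetically at 0 and 10 min.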
# Potency means the concentration at half of the fitted maximal effect.
# DNA polymerase eta (Homo sapiens), sequence (Q9Y253 whole entry, looked up): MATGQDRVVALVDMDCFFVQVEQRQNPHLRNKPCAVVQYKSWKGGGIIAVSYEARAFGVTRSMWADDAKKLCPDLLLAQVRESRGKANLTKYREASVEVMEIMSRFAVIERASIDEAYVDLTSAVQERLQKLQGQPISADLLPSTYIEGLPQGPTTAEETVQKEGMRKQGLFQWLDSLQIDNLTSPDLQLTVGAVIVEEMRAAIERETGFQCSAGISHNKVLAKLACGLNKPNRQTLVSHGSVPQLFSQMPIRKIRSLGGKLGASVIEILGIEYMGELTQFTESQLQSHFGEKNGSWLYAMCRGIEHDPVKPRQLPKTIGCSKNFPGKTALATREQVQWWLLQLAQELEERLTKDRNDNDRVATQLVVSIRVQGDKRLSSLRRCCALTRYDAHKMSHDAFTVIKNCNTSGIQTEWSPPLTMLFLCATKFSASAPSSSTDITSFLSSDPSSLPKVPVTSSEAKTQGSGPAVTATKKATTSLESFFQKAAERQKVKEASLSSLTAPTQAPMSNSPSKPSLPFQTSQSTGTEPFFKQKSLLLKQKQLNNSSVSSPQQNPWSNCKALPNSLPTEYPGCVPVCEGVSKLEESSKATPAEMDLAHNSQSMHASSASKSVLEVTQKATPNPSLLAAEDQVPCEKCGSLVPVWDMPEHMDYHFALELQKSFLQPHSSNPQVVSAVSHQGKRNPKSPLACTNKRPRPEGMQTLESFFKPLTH
row,Compound,Potency
1,O=C(O)c1ccc(NN=CC2=C(N3CCOCC3)/C(=C/c3ccccc3)CC2)cc1,39.8 µM (active)
2,OC[C@H]1O[C@@H](n2cnc3c(N[C@H]4CC5CCC4C5)ncnc32)[C@H](O)[C@@H]1O (stereo not given in full),inactive
3,O=C(c1ccc(NS(=O)(=O)c2ccc3[nH]c(=O)[nH]c3c2)cc1)N1CCCCC1,inactive
4,Cc1cc2nc(-c3ccc(NC(=O)c4cc5ccccc5o4)cc3)oc2cc1C,inactive
5,Fc1ccc(CSc2nc(NCc3ccccc3)c3ccccc3n2)cc1,inactive
6,CCN(CC)Cc1nc2sc(C)c(C)c2c(=O)[nH]1,inactive
7,COc1cc(NC(=O)CCn2nc(C)cc2C)cc(OC)c1OC,inactive
8,Cc1ccc(S(=O)(=O)N2[C@@H](c3ccccc3F)C(C(=O)O)=CC[C@H]2c2ccc(Cl)cc2)cc1,inactive
9,Cc1ccc(N(CC(=O)NCc2ccc(Cl)cc2)S(=O)(=O)N(C)C)cc1,inactive
10,O=C(N/N=C/c1ccc(OCC2COCCO2)cc1)c1ccc(Br)cc1 (stereo not given),inactive
11,COc1ccc(CNC(=O)c2cc3c(-c4ccccc4F)nn(C)c3s2)c(OC)c1,inactive
12,CC(C)c1ccc(C2C(C(=O)c3ccco3)=C(O)C(=O)N2CC2CCCO2)cc1 (stereo not given),inactive
13,Cc1ccc(Cc2c(C)nc3nc(SCC(=O)NCCN4CCOCC4)nn3c2C)cc1,inactive
14,O=C(O)c1ccc2c(c1)C(=O)N(c1ccc(/C=C/C(=O)c3ccccc3)cc1)C2=O,22.4 µM (active)
15,CCOC(=O)C1CCN(C(=O)CSc2c3c(nc4ccc(Cl)cc24)CCCC3)CC1,inactive
16,Cc1cc(Cl)ccc1OCC(=O)N(Cc1ccc(N(C)C)cc1)C1CCS(=O)(=O)C1 (stereo not given),inactive
17,O=C(NCCc1ccc(Cl)cc1)c1ccc2c(c1)N(Cc1ccc(F)cc1)C(=O)CS2,inactive
18,Cn1c(=O)c2c(nc(Oc3ccc(C#N)cc3)n2Cc2ccc(Cl)cc2Cl)n(C)c1=O,inactive
19,Cc1csc2nc(COC(=O)c3ccccc3NC(=O)c3ccccc3Cl)cc(=O)n12,inactive
20,COc1ccc(Cl)cc1S(=O)(=O)Nc1cccc(C(=O)O)c1,inactive
21,COc1cc(NS(=O)(=O)c2ccc(NC(=S)NC(=O)c3ccccc3)cc2)nc(OC)n1,inactive
22,O=C(COC(=O)CCC(=O)c1cccs1)NCc1ccco1,7.08 µM (active)
23,Cc1ccc(NC(=O)c2oc3ccccc3c2C)c([N+](=O)[O-])c1,inactive
24,COc1cc(-c2noc(-c3ccc(N4CCCC4)c([N+](=O)[O-])c3)n2)cc(OC)c1OC,inactive

row,Compound,Potency
1,COc1ccc(Cn2c(C(=O)O)c(CNCCc3cccs3)c3ccc(OC)cc32)cc1,inactive
2,Cc1c(Cl)cccc1NC(=O)N1CCN(C(=O)c2nsc3ccccc23)CC1,inactive
3,NC(=O)[C@H]1CC2(CC(c3cccc(NC(=O)[C@H]4CCC(=O)N4)c3)=NO2)CN1C(=O)c1ccccc1C(=O)c1ccccc1 (stereo not given in full),inactive
4,COc1ccc(N2CCN(C3CCCCC3NS(=O)(=O)c3ccccc3)CC2)cc1 (stereo not given),inactive
5,O=c1[nH]n(-c2ccc([N+](=O)[O-])cc2)c(=O)c2ccccc12,39.8 µM (active)
6,COc1ccc(CC(=O)Nc2sc(Cc3ccccc3)c(C)c2C(N)=O)cc1,inactive
7,Cc1ccc(S(=O)(=O)/N=S(\C)C(C)C)cc1 (stereo not given),inactive
8,Cc1ccccc1CSc1nnc(-c2ccccc2)c(=O)[nH]1,inactive
9,CCOc1ccc(NC(=O)c2ccc(CSc3nnnn3C)cc2)cc1,inactive
10,CCOC(=O)c1c(S(=O)(=O)NCC(=O)Nc2ccc(Cl)c(C(F)(F)F)c2)c(C)n(C)c1C,inactive
11,CCC(CC)C(=O)Nc1ccc(S(=O)(=O)Nc2nccs2)cc1,inactive
12,CCn1c2ccccc2c2nnc(N3CCN(c4cc(C)ccc4C)CC3)nc21,inactive
13,Cc1ccccc1-c1nc2cc(NC(=O)c3cccc(OCCC(C)C)c3)ccc2o1,inactive
14,COc1ccc2c(c1)c(=O)c(C(=O)c1ccccc1)cn2CC(=O)Nc1ccc2c(c1)OCCO2,inactive
15,Cc1nc2c(c(C)nn2-c2ccccc2)c(C)c1CCC(=O)NCCc1ccc(Cl)cc1,inactive
16,Cc1cc(/C=C2\SC(=O)N(C)C2=O)c(C)n1-c1cccc(C(=O)O)c1,22.4 µM (active)
17,Cc1ccc(NC(=O)c2cc(-c3ccc(C)o3)nc3ccccc23)nc1,22.4 µM (active)
18,COc1cccc(NC(=O)CSc2cc(=O)n(C)c3ccc(Cl)cc23)c1,inactive
19,Cc1noc(NS(=O)(=O)c2ccc(NC(=O)c3oc4ccc(F)cc4c3C)cc2)c1C,inactive
20,C=CCSc1nnc(N2C(=O)C(O)=C(C(=O)c3ccco3)C2c2ccc(F)cc2)s1 (stereo not given),inactive
21,Cc1c(-c2cccc(NC(=O)C(C)(C)C)c2)nc2ncccn12,inactive
22,Cc1cccc(NC(=O)CSCC(=O)Nc2nnc(C3CC3)s2)c1,inactive
23,COc1ccccc1OC(C)C(=O)Nc1ccc(S(=O)(=O)Nc2nccs2)cc1 (stereo not given),inactive
24,CCCCN(C)S(=O)(=O)c1ccc(C(=O)Nc2sc3c(c2C(N)=O)CC(C)(C)NC3(C)C)cc1,inactive

row,Compound,Potency
1,CCc1nnc(NC(=O)Cc2cccs2)s1,35.5 µM (active)
2,O=[N+]([O-])c1cc(Cl)cc(/C=N/NC(=S)Nc2cc(S(=O)(=O)N3CCOCC3)ccc2Cl)c1O,50.1 µM (active)
3,N#CCC(=O)N/N=C/c1ccc(SCC(=O)Nc2ccccc2)o1,inactive
4,O=C1NN(c2ccccc2)C(=O)/C1=C/c1ccc(-c2cccc(C(=O)O)c2)o1,20 µM (active)
5,CCOc1ccc(N(CC)S(=O)(=O)N2CCCC(C(=O)Nc3ccc(C(C)=O)cc3)C2)cc1 (stereo not given),inactive
6,CCc1ccccc1OCC(=O)Nc1nnc(C2CC2)s1,inactive
7,CCOc1ccccc1C(=O)Nc1ccc(S(=O)(=O)N2CCCCC2c2cccnc2)cc1 (stereo not given),inactive
8,Cc1cc(C)c(NC(=O)CCc2c(C)nc3c(c(C)nn3C(C)(C)C)c2C)c(C)c1,inactive
9,COc1ccccc1CNc1nccn(-c2ccc(F)cc2)c1=O,inactive
10,CC(=O)Nc1c(C)nn(-c2ccccc2)c1N1CCC(C(=O)Nc2cc(Cl)ccc2C)CC1,inactive
11,COc1ccc(C(=O)Nc2nonc2-c2ccc(OC)c(OC)c2)cc1Cl,inactive
12,COc1ccc(Cn2c(=O)c3oc4ccccc4c3n(CC(=O)Nc3ccc(F)cc3F)c2=O)cc1,inactive
13,CC(Oc1ccccc1)C(=O)NN1Cc2ccccc2C1=N (stereo not given),inactive
14,CSC1=N/C(=C\C=C\c2cccs2)C(=O)S1,17.8 µM (active)
15,CCOc1ccc(S(=O)(=O)N(CC(=O)NCCSCc2ccc(C)cc2)c2ccccc2)cc1,inactive
16,CCS(=O)(=O)N1CCc2cc(C(=O)NCc3ccc(OC)cc3)ccc21,inactive
17,COCCCn1c(SCC(=O)NC2CCCC2)nnc1-c1ccccc1,inactive
18,Cc1ccc(NS(=O)(=O)c2ccc(N/N=C/c3ccccc3OCC(=O)O)c([N+](=O)[O-])c2)c(C)c1,70.8 µM (active)
19,CC1=NN(c2ccc(Cl)c(C(=O)O)c2)C(=O)/C1=C/c1ccc(-c2ccccc2[N+](=O)[O-])o1,20 µM (active)
20,CC(C)CC(=O)NCC(c1ccc2c(c1)OCO2)N1CCN(c2ccc(F)cc2)CC1 (stereo not given),inactive
21,O=C(c1cccs1)c1cn(CCOc2ccc(Cl)cc2)c2ccccc12,inactive
22,COc1cc(NS(=O)(=O)c2ccc3c(c2)OCC(C(=O)N2CCCC2)O3)cc(OC)c1 (stereo not given),inactive
23,N#Cc1ccc(OCC(=O)Nc2nc(-c3ccccn3)cs2)cc1,22.4 µM (active)
24,COC(=O)c1ccccc1NC(=O)c1cc(-c2ccccc2O)no1,inactive

row,Compound,Potency
1,Cc1nn(CC(=O)NCCc2ccccc2)c(=O)c2c1sc1ccccc12,inactive
2,Cc1ccc(-c2ccc(/C=C(\C#N)C(N)=S)o2)c([N+](=O)[O-])c1,inactive
3,COCCNC(=O)Nc1ccc2nc(-c3ccco3)c(-c3ccco3)nc2c1,2.82 µM (active)
4,Cc1ccc(C(=O)Oc2coc(CSc3nnc(NC(=O)c4cccs4)s3)cc2=O)cc1C,7.94 µM (active)
5,CCCNC(=O)C1CCN(c2nc3ccc(C)cc3[nH]2)CC1,inactive
6,CCN(CC)S(=O)(=O)c1ccc2c(c1)nc(CN(C)C(=O)Nc1ccc(Cl)cc1)n2C,inactive
7,Cc1csc2nc(COc3ccc(NC(=O)COc4ccccc4)cc3)cc(=O)n12,inactive
8,Cc1ccc(-c2cc(-c3coc4ccccc4c3=O)c3c(n2)-c2cc(Cl)ccc2OC3)cc1,inactive
9,C#CCOCCOCCOCCNc1nc(N2CCN(C(=O)CCCCCCCCCCNC(=O)[C@H](CCCCN)n3cc(C)nn3)CC2)nc(N2CCN(C(=O)CCCCCCCCCCNC(=O)[C@H](CO)n3cc(CCCSC)nn3)CC2)n1,89.1 µM (active)
10,Cc1cc(/C=C2/C(=N)N3C(=NC2=O)SN=C3S(C)(=O)=O)c(C)n1-c1ccccc1,44.7 µM (active)
11,COc1ccc(Cn2c(C(=O)O)c(CNCc3cccc(OC)c3)c3ccc(C)cc32)cc1,inactive
12,Cc1ccc2c(c1)-c1c(cnn1CC(=O)Nc1ccccc1C#N)CO2,inactive
13,COc1ccc(CNC(=O)Cc2coc3ccc(C(C)C)cc23)cc1,inactive
14,CCNC(=O)CC1C(=O)N(c2ccc(F)cc2)C(=O)N1Cc1ccc(C)cc1 (stereo not given),inactive
15,COc1ccc(NC(=O)COCc2cc(-c3ccco3)on2)cc1,inactive
16,Cc1c(CCC(=O)N[C@@H](CC(C)C)C(=O)O)c(=O)oc2c(C)c3oc4c(c3cc12)CCCC4,inactive
17,CCN1CCN(c2cc(C)c3cc(NC(=O)c4cc(Cl)ccc4OC)ccc3n2)CC1,inactive
18,Cc1ccc(-n2c(=O)c3cccnc3n2CC(=O)Nc2ccccc2C(F)(F)F)cc1C,inactive
19,Cc1ccc(-c2nn(CCC(=O)Nc3ccc(OC(F)(F)F)cc3)c(=O)c3ccccc23)cc1,inactive
20,COc1ccc(Cn2ccnc2SCC(=O)NCc2ccco2)cc1,inactive
21,Cc1ccc(SCC(=O)NC(=O)NCc2ccco2)c(C)c1,14.1 µM (active)
22,COc1ccc(CNC(=O)CCC(=O)Nc2nnc(C(C)C)s2)cc1,inactive
23,Cc1ccc2oc3c(c(=O)c2c1)C(c1ccc([N+](=O)[O-])cc1)N(CCCN1CCOCC1)C3=O (stereo not given),inactive
